# A selection: hits, their analogues and other compounds. The true share with any hit is near 7%.
# ATXN2 expr inh – reduces ATXN2 reporter expression in HEK-293 cells. HEK-293 ATXN2-luciferase reporter, luminescence, 24 h. Potency, µM (top dose mostly 57 µM), for the others: at the highest dose activity change, negative = inhibition, actives largely listed as inhibitors. 360,000 compounds, 0.72% hits; further: potency means the concentration at half of the fitted maximal effect; on the % scale 0 is the no-effect control and ±100 the full control effect; nearly all actives have a fitted effect of over 55% in size
#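 qHTS (up to 57 uM final) was run with 24 h compound exposure of reporter cells at 37 °C. Each well was multiplexed: SteadyGlo luminescence measured ATXN2-luciferase expression after a fluorogenic Gly-Phe-AFC viability readout (25 uM final).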
# ATXN viability – reduces viability in counter-screen for ATXN expression inhibitors; S2 cells (HEK-293 line with an ATXN2-luciferase reporter) viability, CellTiter-Fluor protease fluorescence, 24 h; Potency, µM (series often up to 56.7 µM), usual class: cytotoxic; 400,000 compounds, 0.49% hits; AID 651635; further: potency means the concentration at half of the fitted maximal effect; nearly all actives have a fitted effect of over 40% in size
# Integrin act MD – integrin-mediated muscular dystrophy alleviation activation. alpha7betagal myoblasts, beta-gal FDG fluorescence, 48 h. AID 624291. Potency, µM (series often up to 38.3 µM), without a hit: top-dose activation, hits mostly activators. 350,000 compounds, 0.064% hits;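 further: potency means the concentration at half of the fitted maximal effect; 100% = response of the positive control SU9516; nearly all actives have a fitted effect of over 60% in size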
#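 Alpha7betagal+/- myoblasts (passage 13) were plated 16-24 hr, then exposed to compounds (1:260 dilution of DMSO stock) for 48 hours at 37C. After MPER lysis, β-galactosidase reporter activity was read as FDG fluorescence (ex 480/em 540) after 30 minutes.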
# D3 antag – blocks the human D3 dopamine receptor; P35462; D3R cells, DiscoveRx beta-arrestin luminescence, antagonist mode; hits give low values; max response, negative = inhibition, %; 360,000 compounds, 2.5% hits; AID 652054; in the data active means max response below about -50%; inconclusive means no clear call, values can overlap the other calls; further: on the % scale 0 is the no-effect control and ±100 the full control effect
# Target sequence (P35462 whole entry, looked up): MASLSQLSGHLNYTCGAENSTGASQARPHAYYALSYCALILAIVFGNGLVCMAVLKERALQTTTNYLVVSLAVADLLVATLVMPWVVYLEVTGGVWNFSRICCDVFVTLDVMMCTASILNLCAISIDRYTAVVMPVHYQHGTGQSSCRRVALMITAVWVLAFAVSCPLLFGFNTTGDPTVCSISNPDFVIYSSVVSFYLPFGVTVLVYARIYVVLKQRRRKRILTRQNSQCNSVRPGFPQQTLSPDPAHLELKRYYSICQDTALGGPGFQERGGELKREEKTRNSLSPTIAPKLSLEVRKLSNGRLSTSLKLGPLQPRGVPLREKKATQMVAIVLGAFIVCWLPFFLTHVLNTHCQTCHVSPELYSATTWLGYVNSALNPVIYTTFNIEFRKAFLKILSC
#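 Cells expressing the human receptor were seeded at 1500 cells/well, incubated overnight at 37 degrees C in 5% CO2, then exposed to library compounds with dopamine controls for 90 minutes at 37 degrees C before luminescent detection.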
# IL-1B inflam inh – inflammasome signaling inhibition, IL-1 beta readout; THP-1 LPS/ATP IL-1B secretion, AlphaLISA, 16 h; hits give low values; activity change, % at 57.5 µM; 360,000 compounds, 4.7% hits; AID 743279; in the data active means activity change below about -50%; inconclusive means mostly about -30% to -49%; further: on the % scale 0 is the no-effect control and ±100 the full control effect
#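 THP-1 cells pretreated 1 hr with compounds (up to 57.5 uM final), then stimulated with LPS (250 ng/mL final) plus ATP (1.25 mM final); secreted IL-1B measured by AlphaLISA after 16 hr, decreased signal indicating inhibition.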
# D3 ag – agonists of human D3 dopamine receptor; P35462; D3R DiscoveRx beta-arrestin cells, luminescence, 90 min; max activation, %; 410,000 compounds, 0.58% hits; AID 652048; in the data active means max activation above about 30%; further: 0% is about no effect
#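 Agonist mode: compounds and dopamine controls were applied to plated cells for 90 min at 37 degrees C after an overnight attachment at 1500 cells/well. Luminescent read-out followed 30 - 60 minutes at room temperature with DiscoveRx detection reagent.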
# * marks the source's active call; other numbers are inactive results; i = inactive; u = inconclusive; x = not tested or not shown; [ ] = remark or other dose. Unless noted, the call rests on the fitted dose curve; in most records, active means well fitted curve in the direction sought with a large enough effect; inconclusive means small, poorly fitted or top-dose-only effect, or another doubt; inactive means no such curve, though single readings can be large; an effect the other way counts as inactive or inconclusive.
SMILES,ATXN2 expr inh,ATXN viability,Integrin act MD,D3 antag,IL-1B inflam inh,D3 ag
Nc1ccc(C#Cc2ccc3sc4ccccc4c(=O)c3c2)cc1,10%,i,-6%,51,16,44*
Cc1nc(CN(C)C(=O)c2ccccc2OC2CCN(S(C)(=O)=O)CC2)cs1,-17%,i,12%,-16,3,-3
C=C/C(C)=C/CC1C(=C)CCC2C(C)(C(=O)O)CCCC12C (centres undefined),4%,i,-13%,22,9,4
COC1=CC(=O)OC(c2ccc(C#N)cc2)C1 (centres undefined),x,x,x,-5,0,2
CCN1C(=NCc2ccc(OC)cc2)N[C@@H](c2ccccc2)C(C(=O)OC)=C1C,-5%,i,-5%,22,-24,41*
CNc1ncnc2c1ncn2[C@H]1CN(Cc2cccc3ccccc23)C[C@@H](CO)O1,6%,i,x,25,20,111*
S=C(NCCCc1cnc[nH]1)NCCCN(Cc1ccc(Cl)cc1)c1ccc(Br)cn1,u,28µM*,x,x,x,x
CC(C)Cn1c(-c2ccc(F)cc2)n[nH]c1=S,-1%,i,6%,-22,13,-14
O=C1NC[C@H](c2ccccc2)OC(=O)[C@@H](Cc2ccc(F)cc2)CC/C=C/C[C@H]1CC(=O)N(CCO)Cc1ccccc1,14µM*,11µM*,-35%,19,-2,-6
CC(=O)N1CCSc2ccc(S(=O)(=O)NCCc3cccc(C)c3)cc21,-19%,i,-7%,-19,-80*,15
O=c1oc2cc([N+](=O)[O-])ccc2nc1/C=C(\O)c1cccc(Br)c1,-8%,i,5%,-56*,11,15
COc1ccc(C2C(O)C(c3c[nH]c4ccccc34)=NN2C(=O)CCl)cc1 (centres undefined),6.3µM*,7.9µM*,-73%,-4,-99*,11
Cc1csc(SCc2ccccc2C(=O)O)n1,8%,i,12%,23,10,-3
COc1ccc2[nH]c(C)c(CCN(Cc3cccs3)C(=S)Nc3ccc(F)cc3)c2c1,u,u,-12%,-11,-28,-6
COc1cccc(NC(=O)C2CCCN(S(C)(=O)=O)C2)c1 (centres undefined),7%,i,-19%,-18,5,-7
NC(CO)(CO)CO,5%,i,x,x,x,-13
CN(CCCCOc1ccc(F)cc1)Cc1ccccc1,2%,i,22%,-83*,-28,-28
COc1ccc(C(NC(=O)C2CCN(Cc3ccc(Oc4ccccc4)cc3)CC2)c2ccccn2)cc1 (centres undefined),u,u,x,-55*,u,-26
CCC1Nc2ncnc(N3CCOCC3)c2N(Cc2ccc(OC)cc2)C1=O (centres undefined),9%,i,-1%,3,11,10
O=c1[nH]c(=O)n([C@H]2C[C@@H](O)[C@@H](CO)O2)cc1F,1.1µM*,x,x,x,x,x
CC(C)(C)[C@@H]1C=C(C(=O)N2CCN(Cc3ccccc3)CC2)O[C@H](OCc2ccc(CO)cc2)C1,0%,u,9%,31,-2,0
Cc1nn(-c2ccc(N3CCOCC3)nn2)c(C)c1CCC(=O)Nc1ccc(F)cc1F,x,x,x,x,x,75*
CC1(C)CC(=O)C2=C(C1)N(c1ccccc1)C(N)=C(C#N)C2c1ccccc1 (centres undefined),47%,i,-36%,19,-50*,0
CCOc1ccc(CN2CCC(n3nccc3NC(=O)CCCc3ccccc3)CC2)cc1,x,i,-18%,-55*,5,-2
CN1CC[C@@H](c2c(O)cc(O)c3c(=O)cc(-c4ccccc4Cl)oc23)[C@@H](O)C1,0.15µM*,x,x,x,x,x
SMILES,ATXN2 expr inh,ATXN viability,Integrin act MD,D3 antag,IL-1B inflam inh,D3 ag
COc1ccccc1NC(=O)CCS(=O)(=O)c1ccc2c(c1)oc(=O)n2C,-5%,i,6%,-6,-7,2
O=C(NC1CCN(Cc2ccccc2)CC1)c1cccc(S(=O)(=O)Nc2ccc(F)cc2)c1,-37%,i,-52%,u,-22,-25
CCCCc1nc2ccccc2c(N)c1CCC (tested in a mixture with another compound),-17%,i,11µM*,1,-97*,-22
COCCCNC(=O)c1c(NC(=O)c2cccs2)sc2c1CCCC2,3%,i,0%,13,-10,-4
O=C(/C=C/c1ccc(O)c(O)c1)c1ccccc1O,85%,u,-44%,-25,-93*,6
CCOC(=O)[C@H]1[C@H]2COc3ccc(Br)cc3[C@H]2N2C(=O)CN(Cc3ccc(C)cc3)C(=O)[C@@]12C,-25%,i,30%,5,-59*,6
COc1ccc(-c2cnn3c4c(c(C)nc23)CCN4C(C)C)cc1OC,27%,i,19%,33,-9,41*
Cc1ccc(S(=O)(=O)N2c3ccc(S(N)(=O)=O)cc3CC2C)cc1 (centres undefined),-17%,i,-5%,-11,-11,-3
O=S(=O)(c1ccc(Cl)s1)N1CCN(Cc2ccccc2)CC1,1%,i,-12%,-59*,20,-10
Cc1cc(C)cc(N2CN=c3s/c(=C\c4ccco4)c(=O)n3C2)c1,3%,u,8%,15,-7,1
O=C(Nc1cccc(Cl)c1)Nc1cc(S(=O)(=O)N2CCOCC2)ccc1N1CCCC1,-20%,u,-10%,0,-60*,0
CCOC(=O)C1=C(CP(=O)(c2ccccc2)c2ccccc2)NC(=O)NC1c1ccc(OC)cc1 (centres undefined),9%,i,25%,12,13,6
NC(=S)N1OC[C@@H]2COc3ccc4ccccc4c3[C@@H]21,14µM*,i,2%,-19,-93*,10
O=C(Nc1nc(-c2cccs2)cs1)c1ccc([N+](=O)[O-])o1,-24%,u,-20%,-20,-90*,-6
CCN(CC)C(=O)C1CCCN(c2ccc([N+](=O)[O-])cc2/C=N/NC(=O)c2ccccc2)C1 (centres undefined),-25%,u,-7%,7,-13,9
O=C(C(=Cc1ccc(F)cc1)C(=O)c1ccccc1)c1ccccc1,0%,i,x,-62*,-112*,-8
O=C(O)CSCC(=O)Nc1ccc(C2CCCCC2)cc1,2.2µM*,i,9%,-4,0,-6
CCN(CC)c1ccc2c(Cl)c(Br)c(=O)oc2c1,u,x,-65%,-28,-100*,-5
O=C(CCCN1C(=O)/C(=C/c2cccs2)SC1=S)Nc1cccnc1,9%,i,-33%,-9,-6,-4
O=C(c1ccco1)N1N=C(c2cccs2)CC1c1ccc(F)cc1 (centres undefined),x,x,-18%,14,25,1
Nc1ncnc(Sc2ncccn2)c1[N+](=O)[O-],u,24µM*,-63%,-84*,-27,-20
